The panel holds about 83,000 compounds, 20% with a hit somewhere; the sample as a whole holds those more often.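 Single-concentration screen, 48 h exposure, 96-well plates. Endpoint: percent growth. Below 10 = active.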 A number with no mark means an inactive call. The source made the active and inactive calls.
Columns and labels:
Assay in all cases: NCI-60 one-dose screen, 48 h (100 = growth as untreated, 0 = no growth, -100 = all killed)
Settings in all cases: 10 µM unless noted
[1] = tested on: DU-145 prostate
[2] = tested on: K-562 leukemia
[3] = tested on: MALME-3M melanoma
[4] = tested on: MDA-MB-231 breast
[5] = tested on: RXF 393 renal
[6] = tested on: SF-268 CNS
[7] = tested on: SF-295 CNS
[8] = tested on: SF-539 CNS
[9] = tested on: UACC-257 melanoma
[10] = tested on: M14 melanoma

| SMILES | growth [1] | growth [2] | growth [3] | growth [4] | growth [5] | growth [6] | growth [7] | growth [8] | growth [9] | growth [10] |
| --- | --- | --- | --- | --- | --- | --- | --- | --- | --- | --- |
| C#CCN1C(=O)c2ccccc2N(CC#C)C12CCN(Cc1cn(CC(=O)Nc3ccccc3C(N)=O)nn1)CC2 | 98.7% | 92.4% | 102% | 89.9% | 90.5% | 91.7% | 85.5% | 91.5% | 103% | 89.3% |
| C=C1C(=O)O[C@H]2[C@H]1CC/C(COC(=O)NCc1nc3ccccc3[nH]1)=C\CC[C@@]1(C)O[C@@H]21 | 80.1% | 24.7% | 86.8% | 90.8% | 67.2% | 105% | 106% | 77.9% | 94.9% | 77.5% |
| Cc1cc2ccccc2c[n+]1CC(=O)c1ccc(-c2ccccc2)cc1 | 65.8% | 11% | 71.4% | 51.1% | 62.5% | 73.4% | 42.4% | 75.5% | 50.3% | 47.3% |
| N#Cc1ccc(N2Cc3cc(Cl)ccc3OC3=C2C(=O)N(Cc2ccc(F)cc2)C3=O)cc1 | -91.8% (active) | -21.6% (active) | -72.3% (active) | -0.424% (active) | -56.8% (active) | -58.4% (active) | 66.6% | -65.7% (active) | -64% (active) | -68.4% (active) |
| N#Cc1c(-c2ccc(F)cc2)c(C#N)c2c(C#N)c(N)nn2c1N | 89.8% | 106% | 110% | 102% | 84.4% | 93.3% | 101% | 90.8% | 110% | 105% |
| CC1(C)Cc2c(Br)c(Br)c(Br)c(OCC(O)CN3CCOCC3)c2O1 (stereo not given) | 106% | 44.1% | 35% | 83.2% | 70.6% | 105% | 113% | 92.9% | 97.3% | 94.5% |
| Cc1c(Cl)cccc1NC(=O)c1sc2nc3c(cc2c1N)CN(Cc1ccccc1)CC3 | 30.5% | 10% | 49.5% | 86.3% | 68.8% | 42.3% | 21.8% | 39.3% | 63.6% | 26.8% |
| COc1cc(NCC(=O)Nc2cc(Nc3cccc(C(F)(F)F)c3)ncn2)c(Cl)c(OC)c1Cl | 97.4% | 85.6% | 115% | 78.2% | 114% | 98.9% | 75% | 101% | 88.2% | 93.1% |
| COc1ccccc1C(=O)/C=C/c1cc2cccc(OC)c2[nH]c1=O | 16.5% | 5.33% (active) | -0.686% (active) | -0.926% (active) | -43.5% (active) | 2.36% (active) | 14.1% | -10% (active) | 33.6% | 9.63% (active) |
| O=Cc1[nH]c(Sc2ccccc2)c2ccccc12 | 83% | 35.5% | 58.2% | 85.1% | 75.1% | 75% | 114% | 78.8% | 77.7% | 81.3% |
| COc1cc(/C=C/C(=O)/C=C/c2cc3ccc(Cl)cc3[nH]c2=O)ccc1O | 45.9% | 23.2% | 101% | 45.9% | 70.9% | 72.2% | 79.7% | 105% | 90.8% | 54.1% |
| CCOC(=O)NC(Cc1ccccc1)c1ccccc1 (stereo not given) | 110% | 91% | 110% | 97.8% | 112% | 111% | 106% | 98.6% | 108% | 95.8% |
| CCOCc1cc(C(C)(C)C)ccc1O | 110% | 101% | 104% | 105% | 109% | 105% | 105% | 103% | 89.3% | 104% |
| C#C[C@@]1(O)[C@@H](CO)O[C@@H](n2cnc3c(-c4ccccc4)ncnc32)[C@@H]1O | 109% | 105% | 103% | 126% | 122% | 99% | 97.7% | 108% | 117% | 97.8% |
| c1ccc(-c2cn3ccnc3c(-c3ccc4c(c3)ncn4C3CCCCC3)n2)cc1 | 97.4% | 68.9% | 120% | 93.4% | 76.7% | 98.7% | 101% | 97.8% | 110% | 98.4% |
| C=C1C(=O)O[C@H]2[C@H]1CC/C(COC(=O)NCC(=O)Nc1ccc(OC)c(C(N)=O)c1O)=C\CC[C@@]1(C)O[C@@H]21 | 66.4% | 8.95% (active) | 59.7% | 68.2% | 16.5% | 70.8% | 101% | 7.54% (active) | 53.3% | 62.9% |
| CC(=O)c1cc2c(N)c(C(=O)Nc3ccccn3)sc2nc1C | 90.8% | 97.6% | 90.1% | 87.1% | 86.4% | 93% | 71.6% | 84.9% | 86.4% | 54.9% |
| COC(=O)c1nc(-c2ccccc2)oc1S(=O)(=O)n1nc(-c2ccccc2)cc1N | 96.2% | 4.99% (active) | 2.22% (active) | 103% | 103% | 87.5% | 97.5% | 80.7% | 52% | 76% |
| COc1ccc(-c2nc(C#N)c(NCC(c3ccc(Cl)cc3)N3CCCCC3)o2)cc1 (stereo not given) | 94% | 76.7% | 91.4% | 102% | 71.8% | 89.7% | 96.1% | 101% | 109% | 92.7% |
| COC(=O)c1ccc(NC(=O)CSc2nc(-c3ccc(F)cc3)nc3ccccc23)cc1 | 88.7% | 81.2% | 60.9% | 58.3% | 109% | 75.8% | 86.2% | 96.9% | 102% | 70.2% |
| CCOC(=O)c1c(C(F)(F)F)n([O-])c2ccc(Cl)cc2[n+]1=O | -95.7% (active) | -57.7% (active) | -84.5% (active) | -39.1% (active) | -60.6% (active) | -49.5% (active) | -86% (active) | -96.1% (active) | -70.6% (active) | -21.6% (active) |
| COc1ccc(OCC(=O)OC(C)C)cc1 | 101% | 98.7% | 91.1% | 98.1% | 80.5% | 92.5% | 96.6% | 98% | 97.7% | 98.6% |
| O=C(Nc1cc(Nc2ncccc2-c2ncnc3nc[nH]c23)ccc1F)c1cc(C(F)(F)F)cc(C(F)(F)F)c1 | 20.9% | -13.7% (active) | -58.4% (active) | -51.3% (active) | -63.4% (active) | 21.8% | -52.8% (active) | -56% (active) | -0.588% (active) | -41.7% (active) |
| C#CCOC(=O)[C@]1(C)CCC[C@]2(C)[C@H]3C[C@H]4C(C(C)C)=C[C@]3(CC[C@H]21)[C@@H]1C(=O)CCC(=O)[C@@H]14 | 102% | 77.2% | 110% | 74.6% | 86% | 99.2% | 83.7% | 84% | 92.3% | 91.9% |
| C#CC[C@@H]1C[C@]2(C)[C@H]3CC[C@@H]4[C@H]5[C@H](C(=C)C)CC[C@]5(C(=O)O)CC[C@@]4(C)[C@]3(C)CC[C@H]2C(C)(C)[C@H]1O | 57.4% | 35.1% | 53% | 20.8% | 6.63% (active) | 66.5% | 12.8% | 53.8% | 70.9% | 60.3% |
| C[C@]12CC[C@@H]3c4ccc(O)cc4CC[C@H]3[C@@H]1C[C@H](O)C2 | 93.9% | 19.7% | 80.5% | 64.6% | 100% | 78.4% | 87.3% | 73.5% | 78.5% | 52.7% |
